# In the library only some 2.7% were active in any assay of this set; here they are far more common.
# NadD block: NadD (S. aureus) enzyme inhibition; purified NadD enzyme, colorimetric absorbance read-out; inhibition, % at 20 µM; 360,000 compounds, 0.78% hits; AID 602399; in the data active means inhibition above about 26%
# H9c2 TAG inh: inhibitors of triacylglycerol accumulation. H9c2 cells, Nile Red lipid (TAG) fluorescence; cells loaded with 200 µM oleic acid. inhibition, % at 12.5 µM. 230,000 compounds, 0.66% hits;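 active means pattern-corrected inhibition of lipid staining of at least 50% with the nuclear-stain viability signal not falling by more than 50%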
# MPTP inh: permeability transition pore inhibition | isolated mouse mitochondria, Ca2+ swelling absorbance, 30 min | inhibition, % at 10 µM | 360,000 compounds, 1.4% hits | AID 602449;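 active means inhibition of 50% or more, scaled per plate between neutral and stimulator controls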
# aDG glyco up: alpha-DG glycosylation activation. Pro5-aDG cells, alpha-DG glycosylation AlphaScreen (IIH6); 0% Pro5, 100% B10-LARGE cell signal. AID 624168. 360,000 compounds, 0.22% hits. activation, % at 10 µM;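 active means activation of at least 8% versus controls, or a plate z-score of at least 8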;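 further: Pro5 are CHO cells carrying HIG-tagged alpha-DG that lacks glycosylation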
# MPTP counter: Rhodamine 123 counter-screen of mitochondrial pore hits; 5,000 compounds, 78% hits; AID 624504; shares compounds with MPTP inh; inhibition, % at 10 µM; isolated mitochondria, membrane potential, Rhodamine 123 fluorescence; in the data active means inhibition above about 22%
# MPTP abs DR: MPTP inhibition, dose response swelling confirmation; shares compounds with MPTP inh; AID 651561; 780 compounds, 58% hits; isolated mitochondria swelling, absorbance; IC50, µM; in the data active means IC50 below about 20 µM
# MPTP counter DR: counter-screen for mitochondrial permeability transition pore inhibitors, dose response; shares compounds with MPTP inh; isolated mitochondria counterscreen, fluorescence read-out; IC50, µM; 780 compounds, 49% hits; AID 651564; in the data active means IC50 below about 80 µM
# A number is an active result; n = inactive; x = no result shown.
SMILES,NadD block,H9c2 TAG inh,MPTP inh,aDG glyco up,MPTP counter,others
O=C(Nc1cccc(Cl)c1)Nc1csc([N+](=O)[O-])c1,n,n,72.0,n,69.4,
COc1ccc(CN(C)C(=O)Cn2cnc3c(NCc4ccccc4)ncnc32)cc1OC,n,n,n,n,x,
FC(F)Oc1ccc(NC(=S)NC2CCCCCCC2)cc1,n,x,n,n,x,
O=S1(=O)CC(N2CCC(Cc3ccccc3)CC2)CN1C1CCCC1 (configuration not stated),n,x,n,n,x,
CCOC(=O)C1CCN(S(=O)(=O)c2cc(C(=O)N3CCCCC3)ccc2OC)CC1,n,n,n,n,x,
Cc1c(C(C)C)c(=O)n(-c2ccc(S(=O)(=O)NCc3ccccc3)cc2)n1C,n,n,96,8.4,83,
Cc1cc(=O)[nH]c(SCC(=O)Nc2ccc(Br)cc2)c1C#N,n,n,96.0,n,89.9,
NC(=S)n1[nH]c(-c2ccc([N+](=O)[O-])cc2)c(N=Nc2cccc([N+](=O)[O-])c2)c1=O,77,n,108,n,76,
CC(=O)c1c(C)[nH]c(C(=O)OCC(=O)Nc2ccc(C)cc2[N+](=O)[O-])c1C,n,n,99.9,n,90.3,
COc1ccccc1C(=O)COC(=O)c1ccc(Cl)nc1,n,n,n,n,x,
O=C(NNc1c2ccccc2nc2ccccc12)c1ccccc1Cl,n,x,n,n,x,
O=C(Cn1c(COc2ccccc2)nc2ccccc21)Nc1cc(Cl)cc(Cl)c1,n,x,91.9,n,93.9,
NC(=O)c1nnn(Cc2cc(Cl)c(C(=O)c3ccc(Cl)cc3)c(Cl)c2)c1N,n,x,73,n,91,
Cc1cc(C)n2nc(SCc3nnc(SCCCCl)o3)nc2n1,n,x,n,n,x,
Cn1c(Cc2cccs2)nnc1SCC(=O)Nc1ccc(F)cc1F,n,n,n,n,x,
COc1ccc(C(=O)NC(C)Cc2c[nH]c3ccccc23)cc1 (configuration not stated),n,n,n,n,x,
COC1OC2COC(c3ccccc3)OC2C(O)C1NC(=O)c1ccccc1 (configuration not stated),n,n,n,n,x,
Cc1ccc(-n2ncc3c(SCc4cccnc4)ncnc32)c(C)c1,n,n,87.7,n,81.9,
Fc1ccc(Nc2nc(NCc3ccco3)c3ccccc3n2)cc1,n,n,86,n,82,
COCCNc1nc(NCc2ccc(C)cc2C)c2sccc2n1,n,n,n,n,x,
Fc1ccc(CNC(=S)Nc2ccc(OC(F)F)cc2)cc1,n,n,76,n,96,
COc1cc(NC(=O)c2ccc([N+](=O)[O-])o2)ccc1NC(=O)c1cccs1,n,n,n,n,x,
CN(c1ccccc1)S(=O)(=O)c1ccc(NC(=O)CC(=O)c2ccccc2)cc1,n,n,57.2,n,93.2,
COc1ccc(/C=N/NC(=O)c2nc(-c3ccccc3)n(-c3ccccc3)n2)cc1,n,x,n,n,x,
O=C(O)c1cn(C2CC2)c2cc(N3CCN(S(=O)(=O)c4ccc5c(c4)OCCO5)CC3)c(F)cc2c1=O,n,n,n,n,x,
SMILES,NadD block,H9c2 TAG inh,MPTP inh,aDG glyco up,MPTP counter,others
CN1/C(=C\C(=O)Nc2cccc(Cl)c2)C(C)(C)c2ccccc21,n,x,103.6,n,81.9,
COc1ccccc1CNc1nc(NCc2ccccc2F)c2sccc2n1,n,n,101,n,104,
COc1ccc2cc1Oc1ccc(cc1)C[C@H]1c3cc(c(OC)cc3CCN1C)Oc1c(OC)c(OC)cc3c1[C@H](C2)N(C)CC3,n,n,77.2,n,n,
C#CCOCCOCCOCCNc1nc(N2CCN(C(=O)[C@H]([C@@H](C)CC)n3cc([C@@H](N)CO)nn3)CC2)nc(N2CCN(C(=O)[C@H](CCCCN)n3cc([C@@H](N)C(C)CC)nn3)CC2)n1 (some centres not stated),n,n,n,n,x,
CCN(Cc1ccccc1)S(=O)(=O)c1ccc(C(=O)N(CCCN(C)C)c2nc3cc4c(cc3s2)OCCO4)cc1,n,n,58.8,n,n,
CCOc1ccc(-c2cnc(NCc3cccc4ccccc34)n2CCOC)cc1,n,x,89,n,97,
CCOC(=O)c1c(C(F)(F)C(F)(F)C(F)(F)C(F)(F)F)n[nH]c1C,n,n,73.4,n,77.9,
Cc1ccc(C(=O)Nc2nnc(CC(=O)N/N=C/c3ccncc3)s2)cc1,n,n,n,n,x,
Cc1cc(C)c(O)c(CN(C)Cc2cc(Cl)cc(Cl)c2O)c1,n,n,94,n,87,
Cc1nccc(-c2cccc(NC(=O)Nc3ccc(Cl)cc3)c2)n1,n,n,82.7,n,93.2,
CSCCNC(=O)C1(C)CCN1C(=O)c1sccc1C (configuration not stated),n,n,n,n,x,
O=C1CC(c2ccccc2)=NN1c1nc(-c2ccccc2)cs1,n,n,67.2,n,41.9,
O=c1c2c(C(F)(F)F)cc(C(F)(F)F)nc2[nH]n1-c1ccccc1,n,x,90.0,n,67.8,
COc1ccc(NC(=O)CCCN2C(=O)C(c3ccccc3)Oc3cccnc32)cc1OC (configuration not stated),n,x,n,n,x,
CCOc1ccc(S(=O)(=O)N2CCOCC2)cc1NC(=O)CCOc1ccc(C(C)(C)C)cc1,n,n,n,n,x,
Cc1cccc(-c2ccc3c(c2)C2CC3CCN2Cc2ccc3c(c2)OCO3)c1 (configuration not stated),n,n,n,n,x,
Cc1ccc(NCC(=O)Nc2ccc(Br)cc2)cc1F,n,n,60.3,n,70.3,
COc1ccc(S(=O)(=O)Nc2ccc3c(c2)OCO3)cc1OC,n,x,n,n,x,
COC(=O)[C@H](CCSC)NC(=O)Cn1cc(C)c(=O)[nH]c1=O,n,n,n,n,x,
Cc1cccc2c1-c1sc(C(=O)Nc3nccs3)cc1CO2,n,n,n,n,x,
Cc1cccc(N2CCN(C3=NC(=O)/C(=C\c4cn[nH]c4-c4ccccc4)S3)CC2)c1,n,x,n,n,x,
CCN(CC)S(=O)(=O)c1ccc(O)c(C(=O)OCC(=O)Nc2ccc(OC(F)(F)F)cc2)c1,n,n,101.6,n,83.9,
Cc1cccc(/C=N/c2sc3c(c2C(=O)OC(C)(C)C)CCN(C)C3)c1O,n,x,56.4,n,n,MPTP abs DR=8.87;MPTP counter DR=67.1
CCN(c1ccccc1)S(=O)(=O)c1cc(C(=O)Nc2cccc(Cl)c2)ccc1F,n,x,94.8,n,69.0,
Cc1c(C(=O)N/N=C/c2ccc(Cl)cc2)[nH]c2ccc(Cl)cc12,n,n,96.0,n,66.8,
COc1ccc(-c2nc3cc(NC(=O)Cc4ccc(OC)c(OC)c4)ccc3o2)cc1,n,x,96,n,90,
